Source: PubChem BioAssay
CIT2 TOR yeast = modulators of TOR pathway CIT2-GFP in S. cerevisiae; AID 2029; GFP response vs DMSO, % at 10 µM; S. cerevisiae CIT2-GFP strain, flow cytometry, 3 h; 100 means same as DMSO wells; 320,000 tested, 0.065% active;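 active = GFP response relative to DMSO above a set limit, near the screen mean plus 3 SD, cut at about 150% in these data; inconclusive = Fewer than 70 cells measured for a yeast strain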;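 note: ratio of well median GFP fluorescence to mean of DMSO wells on the plate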
RPL19A TOR yeast = yeast TOR pathway RPL19A-GFP modulation | S. cerevisiae RPL19A-GFP strain, flow cytometry, 3 h; hits give low values | percent response vs DMSO, % at 10 µM | 330,000 tested, 0.3% active | AID 2025;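 active = percent response vs DMSO below 50%; inconclusive = fewer than 70 events counted for the yeast strain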;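 note: median channel GFP fluorescence of the barcoded RPL19A-GFP strain; ratio of sample median GFP to plate DMSO average so 100% = DMSO; lower means less RPL19A-GFP as with rapamycin TOR inhibition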
MEP2 TOR yeast = yeast TOR pathway MEP2-GFP modulation | AID 2016 | GFP response vs DMSO, % at 10 µM | 330,000 tested, 0.51% active | S. cerevisiae MEP2-GFP strain, flow cytometry GFP, 3 h; 100% = DMSO control level;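 active = GFP response versus DMSO above a set limit, roughly screen mean plus 3 SD, cut at about 180% in these data; inconclusive = fewer than 70 cells counted for a yeast strain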;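 note: median GFP fluorescence of the barcode-gated MEP2-GFP cells per well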
Myeloid diff 2 = promotes myeloid progenitor differentiation; 360,000 tested, 1% active; calls only at 10 µM; ER-HoxA9 myeloid progenitors, lysozyme-GFP differentiation, flow cytometry;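 active = normalized GFP-positive differentiation at or above the plate's own cutoff, the solvent-only control mean plus 3 SD; inconclusive = no clear call, values can overlap the other calls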;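 note: cells exposed to compound for four days before flow analysis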
AGP1-GFP MLPCN = alters AGP1-GFP fluorescence in TOR pathway yeast screen. S. cerevisiae AGP1-GFP multiplex flow cytometry, 3 h; GFP as percent of DMSO wells. GFP response vs DMSO, % at 10 µM. 320,000 tested, 0.02% active. AID 2066;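 active = GFP response relative to DMSO above a set limit, near screen average plus 3 SD, cut at about 150% in these data; inconclusive = fewer than 70 cells counted for the yeast strain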;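 note: median GFP channel fluorescence of the gated AGP1 strain per well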
LAP4-GFP MLPCN = yeast TOR pathway LAP4-GFP modulation | S. cerevisiae LAP4-GFP multiplex, flow cytometry GFP, 3 h; median GFP as percent of DMSO wells | GFP response vs DMSO, % at 10 µM | 320,000 tested, 0.34% active;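 active = GFP response vs DMSO above a set limit, about the screen mean plus 3 SD, cut at about 150% in these data; inconclusive = under 70 cell events counted for the yeast strain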
* = called active by the depositor; i = inactive; ? = inconclusive; . = no result shown; + = active, no number; [ ] = remark or other dose. In the library only some 1.8% were active in any assay of this set; here they are far more common.

SMILES	CIT2 TOR yeast	RPL19A TOR yeast	MEP2 TOR yeast	Myeloid diff 2	AGP1-GFP MLPCN	LAP4-GFP MLPCN
O=C(NCCn1cc(SCc2ccc(F)cc2)c2ccccc21)c1ccccc1F	95	93	97	+	94	95
O=C(O)CCc1ccc(-c2ccc(Br)cc2)o1	68	95	91	i	72	153*
O=C(O)c1c[nH]c2ccc(S(=O)(=O)N3CCOCC3)cc12	?	15*[may fluoresce violet]	252*[may fluoresce violet]	i	?	79
Cc1ccc2[nH]c3c(=O)n(CC(=O)N4CCN(C)CC4)ncc3c2c1	117	78	193*	i	115	111
O=C(NCc1ccccc1)C(c1ccc(-c2ccccc2)cc1)N1CCN(CCN2CCOCC2)CC1 (configuration not stated)	.	.	.	i	.	.
CCCCc1ccc(NC(=O)CC(C)(C)C)cc1	97	98	102	i	93	104
O=C(CNC(=O)c1ccc(F)cc1)NCc1ccc(S(=O)(=O)N2CCOCC2)cc1	.	.	.	i	.	.
CN1CCN(NS(=O)(=O)c2ccc(Cl)cc2)CC1	103	103	103	i	100	91
CCOc1ccc(NS(=O)(=O)c2ccc(C(=O)NCC(c3ccco3)N3CCCCC3)cc2)cc1 (configuration not stated)	.	.	.	i	.	.
CNc1nc(-c2cccs2)cc(C(F)(F)F)c1C#N	?	47*[may fluoresce violet]	592*[may fluoresce violet]	i	17	99
C/C(=N\NC(N)=S)c1ccc2c(c1)OCCO2	70	92	89	i	82	140
CCOc1ccc(N(CCCCO)C(=S)NC(=O)c2ccc(C)c(Br)c2)cc1	94	99	104	i	99	119
COC(=O)c1ccccc1NC(=O)c1cc2nc(C3CC3)cc(C(F)(F)F)n2n1	114	102	110	i	107	107
CC1=Nc2ccccc2/C1=C\c1nc(-c2ccc(C(F)(F)F)cc2)oc1O	115	109	120	+	111	121
COC(=O)C1=C(C)NC(C)=C(C(=O)OC)C1c1ccc(OC(=O)c2oc3ccccc3c2C)c(OC)c1	157*	106	156	i	100	115
COc1ccccc1NC(=O)c1cc(S(=O)(=O)NC2CCCC2)ccc1F	?	39*[may fluoresce violet]	266*[may fluoresce violet]	i	?	59
O=C(NCCN1CCCCC1)Nc1cccc(C(F)(F)F)c1	101	99	102	i	104	99
N/C(=N\OC(=O)Nc1ccccc1)c1ncc([N+](=O)[O-])s1	?	93	159	+	16	105
Cc1ccc2occ(C(c3nnnn3C3CCCC3)N3CCN(C(=O)c4ccco4)CC3)c(=O)c2c1 (configuration not stated)	90	98	95	i	91	98
CC(NC(=O)/C(C#N)=C1\N=C(NC(=O)c2cccs2)c2ccccc21)c1ccccc1 (configuration not stated)	.	.	.	+	.	.
COc1ccc(OC)c(C2=NOC(C(=O)Nc3cccc(C(C)=O)c3)C2)c1 (configuration not stated)	87	95	97	+	92	97
CC(C)(C)N1CC(C(=O)Nc2ccc(C(N)=O)cc2)CC1=O (configuration not stated)	.	.	.	i	.	.
Cc1noc(C)c1-c1ccc(C(=O)NCc2cccnc2)c2occc12	.	.	.	i	.	.
CC1CCCN(CCCNC(=O)CN2C(=O)COc3ccccc32)C1 (configuration not stated)	99	104	102	i	106	102
CCN(CC)Cc1c(C(=O)N/N=C/c2ccccn2)nnn1-c1nonc1N	?	55	295*[may fluoresce violet]	i	19	90
SMILES	CIT2 TOR yeast	RPL19A TOR yeast	MEP2 TOR yeast	Myeloid diff 2	AGP1-GFP MLPCN	LAP4-GFP MLPCN
COc1cccc(Nc2nc(C(C)N)cs2)n1 (configuration not stated)	.	.	.	i	.	.
O=C(COc1ccc(Cl)cc1Cl)NN1C(=O)/C(=C\c2ccc(Cl)cc2)SC1=S	93	93	95	i	98	103
CN(c1ccc(C(=O)N2CCCCCC2)cc1)S(=O)(=O)c1ccc(Cl)cc1	93	98	98	i	103	108
O=c1ccc(-c2ccccc2)nn1Cc1ccc(F)cc1	?	30*[may fluoresce violet]	860*[may fluoresce violet]	i	19	92
O=C(C1CCC(CNc2nc(=S)[nH]c3ccccc23)CC1)N1CCN(c2ccccn2)CC1 (configuration not stated)	96	99	100	+	106	103
COc1ccc(/C=C/C(=O)NC(=S)N2CCSCC2)cc1	.	275	+[may fluoresce green]	i	257*[may fluoresce green]	+[may fluoresce green]
c1ccc(-c2cn(-c3ccccc3)c3[n+]2CCS3)cc1	92	96	102	+	100	125
CCCCc1nc(C(N)=O)c2[nH]c(=O)n(-c3ccc(OC)cc3OC)c2n1	?	43*[may fluoresce violet]	289*[may fluoresce violet]	i	?	110
COc1ccc2[nH]c(=O)c(CN(C(=O)C(C)C)c3ccccc3OC)cc2c1	102	104	103	+	95	96
CC(=O)Nc1ccc(OCCOc2ccc(/C=C3\C(=N)N4N=C(C)SC4=NC3=O)cc2)cc1	100	104	109	i	96	91
O=C(NCCC1=CCCCC1)C1CCC(CNc2c(N3CCCCC3)c(=O)c2=O)CC1 (configuration not stated)	91	96	96	i	97	106
COc1ccc(/C=C/C(=O)NC(=S)N2CCN(c3ccccn3)CC2)cc1	101	104	103	i	107	118
COC(=O)c1c(NC(=O)COC(=O)CCNS(=O)(=O)c2ccc(NC(C)=O)cc2)sc(C)c1C	95	103	104	i	108	113
CC(=O)Nc1ccccc1OCC(=O)NC(C)c1ccccc1 (configuration not stated)	100	104	104	i	97	100
C=CCNc1nc(NCc2ccc(N(C)C)cc2)c2sc(-c3ccccc3)cc2n1	.	.	.	+	.	.
Cn1c2ccccc2c(=O)c2ccc(NCCc3cccs3)cc21	73	91	97	+	88	110
Nc1cc2c3c(cccc3c1)C(=O)N(CCN1CCCC1)C2=O	104	109	111	+	102	95
Cc1ccc(/C=C2/NC(=O)N(Cc3ccccc3F)C2=O)s1	105	102	128	+	95	108
COc1ccc(C(=O)NC(=S)NNC(=O)c2ccco2)cc1	90	109	100	i	96	94
CN(C(=O)c1cccc(S(=O)(=O)NCc2ccccc2)c1)C1CCCCC1	106	101	102	i	101	91
Cc1cccc(NC(=O)COc2cccc3c2CCN(Cc2ccccc2)C3=O)c1C	96	100	93	+	96	96
CC(=O)c1ccc(NC(=O)C2CCN(S(=O)(=O)c3cccc4nonc34)CC2)cc1	?	?	?	i	?	?
CCn1c(SCC(=O)N/N=C/c2ccc(C)o2)nnc1-c1ccc(C(C)(C)C)cc1	105	109	105	+	99	96
Cc1c(C)c2ccc(OCC(=O)Nc3cccnc3)cc2oc1=O	?	15*[may fluoresce violet]	182*[may fluoresce violet]	i	?	70
